Bioassay records (PubChem)
PRC2 inh: inhibitors of human EZH2/PRC2 methyltransferase; Q15910; PRC2 H3K27 methylation, DELFIA TRF, 1 h; actives 0.35% (n = 57,000); inhibition, % at 12.5 µM; AID 651548;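 active means mean inhibition of replicates at least 50% and every single replicate also reaching 50%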;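 further: dimethyl H3K27 on biotinylated H3 21-44 peptide detected by antibody; plate controls were median neutral control wells for no effect and median positive control wells for full effect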
Target sequence (Q15910 whole entry, looked up): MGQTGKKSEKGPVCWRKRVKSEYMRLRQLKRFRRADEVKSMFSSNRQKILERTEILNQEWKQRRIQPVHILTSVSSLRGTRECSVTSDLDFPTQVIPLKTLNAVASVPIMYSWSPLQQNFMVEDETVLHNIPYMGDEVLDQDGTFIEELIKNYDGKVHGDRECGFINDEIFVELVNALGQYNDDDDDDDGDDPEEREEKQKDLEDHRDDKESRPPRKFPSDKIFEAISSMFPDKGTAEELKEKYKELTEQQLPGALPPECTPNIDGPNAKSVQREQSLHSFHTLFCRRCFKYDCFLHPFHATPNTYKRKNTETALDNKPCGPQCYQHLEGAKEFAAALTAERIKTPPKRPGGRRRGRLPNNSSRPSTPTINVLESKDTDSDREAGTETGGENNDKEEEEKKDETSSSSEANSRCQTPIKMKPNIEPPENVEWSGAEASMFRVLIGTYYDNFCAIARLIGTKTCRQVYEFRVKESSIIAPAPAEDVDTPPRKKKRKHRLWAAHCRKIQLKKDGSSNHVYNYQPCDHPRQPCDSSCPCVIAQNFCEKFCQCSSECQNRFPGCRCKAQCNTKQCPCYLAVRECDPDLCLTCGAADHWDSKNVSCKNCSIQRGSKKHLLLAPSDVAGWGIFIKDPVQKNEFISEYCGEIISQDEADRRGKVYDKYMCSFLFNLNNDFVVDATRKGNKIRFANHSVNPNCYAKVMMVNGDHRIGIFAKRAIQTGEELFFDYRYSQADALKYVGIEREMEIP
An asterisk follows results filed as active. This excerpt belongs to a sample that is enriched for hits.

SMILES	PRC2 inh
O=c1cc(-c2ccc(O)c(O)c2)oc2c(C3O[C@H](CO)[C@H](O)[C@H](O)[C@H]3O)c(O)cc(O)c12 (some centres undefined)	81.4*
Cc1nnc(SCC(=O)c2c(C)[nH]c3ccccc23)s1	-21.8
COc1ccc(N(C(=O)C2CCCCC2)S(=O)(=O)c2cccc3cccnc23)cc1	7.9
CCOc1cccc(NC(=O)C2CC(=O)N(/N=C(\C)c3ccc(Br)s3)C(=N)S2)c1 (centres undefined)	91.7*
COc1ccc(C)cc1NC(=O)CN1C(=O)c2cccc3cccc1c23	-8.2
Clc1ccc(OCCCCSc2ncccn2)cc1	28.3
COc1cc(-c2oc3cc(O)cc(O)c3c(=O)c2OC2OC(CO[C@@H]3O[C@@H](C)[C@H](O)[C@@H](O)[C@H]3O)C(O)C(O)C2O)ccc1O (some centres undefined)	23.3
CCOc1cc(/C=C2\SC(=S)NC2=O)cc(Cl)c1OC(=O)c1ccc(OC)cc1	66.9*
Cn1c(SCC(=O)Nc2ccc(Cl)cc2)nnc1-c1ccc(Br)cc1	10.9
Cc1ccc(C(=O)CC(C(=O)c2ccc(C(F)(F)F)cc2)c2cccs2)cc1 (centres undefined)	13.2
CC(=O)NCCCC[C@@H]1NC(=O)[C@@H]2C[C@H](C(=O)NCc3ccc(F)cc3)[C@H](c3cccc(OCCO)c3)N2C1=O	-7.4
COc1cc(-c2oc3cc(O)cc(O)c3c(=O)c2OC2OC(CO)C(O)C(O)C2O)ccc1O (centres undefined)	56.4*
CC(C)(C)OC(=O)Nc1cccc(/C=N/NC(=O)c2ccccc2O)c1	10.8
O=C(CCCCCCC(=O)Nc1ccccc1O)N/N=C/c1ccc(O)c(O)c1	-26.8
CC(NS(=O)(=O)c1ccc(Br)cc1)C(=O)Nc1cccc(F)c1 (centres undefined)	-10.3
Cc1cc(CNC(=O)c2cc(-c3cccnc3)nc3ccc(Cl)cc23)nn1C	11.5
COC(=O)COc1cccc(NC(=O)c2ccc(Br)cc2)c1	1.4
O=C(N/N=C/c1ccccc1)c1ccccc1O	-5.7
Cc1ccc(OCC(=O)Nc2ccc(Br)cc2C(=O)O)cc1C	29.5
O=C(c1cnc2ccccn12)C(F)(F)SCc1c(Cl)cccc1Cl	58.6*
CC1C(=O)C23CC(O)C4C(C)(C(=O)OC5OC(CO)C(O)C(O)C5O)CCCC4(C)C2(O)CCC1C3 (centres undefined)	0.0
O=C(CSc1n[nH]c(-c2ccc(Cl)cc2Cl)n1)Nc1ccc(I)cc1	58.4*
COc1ccc(NC(=O)CN2C(=O)c3cccc4cccc2c34)cc1OC	-19.4
C=CCNC(=O)[C@H]1[C@@H]2C(=O)O[C@@H](c3ccccc3)[C@@H](c3ccccc3)N2[C@@H](c2ccc(O)cc2)[C@]12C(=O)Nc1ccccc12	-16.4
N#CCCN(CCC#N)C(=O)c1ccco1	15.1
SMILES	PRC2 inh
O=C(Nc1cccc2ccccc12)OCCn1ncc2ccccc2c1=O	-7.1
Cc1ccc(-n2c3c(cc(C(=O)NCCCN4CCOCC4)c2=O)C(=O)CCC3)cc1	0.7
O=C(O)CCCCCC(=O)N/N=C/c1ccccc1	-0.1
O=C(CCCCC(=O)N/N=C/c1ccc(-c2ccccc2)cc1)NO	24.7
CS(=O)(=O)N(CC(=O)Nc1ccc(Cl)c(Cl)c1)c1ccc(Br)cc1	54.6*
O=c1cc(-c2ccc(O)cc2)oc2c(C3OCC(O)C(O)C3O)c(O)c(C3OC(CO)C(O)C(O)C3O)c(O)c12 (centres undefined)	58.2*
CS(=O)(=O)N(CC(=O)Nc1cccc(Cl)c1)c1ccc(Br)cc1	3.1
O=C(CCCCCCC(=O)Nc1ccccc1O)N/N=C/c1ccc(N(c2ccccc2)c2ccccc2)cc1	15.0
CC1(CCOC2OC(CO)C(O)C(O)C2O)CCC2C(=CCC3C(C)(C(=O)O)CCCC23C)C1 (centres undefined)	12.8
C/C(=C\C(=O)O)CCC1C(C)(O)CCC2C(C)(CO)CCCC12C (centres undefined)	65.4*
COc1cc(CO)cc(Br)c1OCc1cccc([N+](=O)[O-])c1	4.3
COc1cc(O[C@@H]2O[C@H](CO)[C@@H](O)[C@H](O)[C@H]2O)c2c(=O)cc(-c3ccccc3)oc2c1OC	-9.4
O=C1/C(=C/c2ccc(N3CCOCC3)cc2)CCC1C1CCCC1 (centres undefined)	1.2
Cc1c(/C=C2\SC(=Nc3ccccc3)N(C3CCCC3)C2=O)c2ccccc2n1CC(N)=O	-48.1
O=C(CCCCCCC(=O)Nc1ccccc1O)N/N=C/c1ccc(-c2ccccc2)c(F)c1	51.0*
O=C(O)CCCCCCC(=O)N/N=C/CCC1CCCCC1	10.9
CCc1cc(C(=O)OC)c(NC(=S)Nc2cn(CC)nc2C(N)=O)s1	-1.6
CS(=O)(=O)N(CC(=O)Nc1cccc([N+](=O)[O-])c1)c1ccc(Br)cc1	-0.9
O=c1cc(-c2ccc(O)cc2)oc2cc(O[C@@H]3O[C@H](CO)[C@@H](O)[C@H](O)[C@H]3O[C@@H]3OC[C@](O)(CO)[C@H]3O)cc(O)c12	-10.9
O=C(CN1C(=O)c2ccc([N+](=O)[O-])cc2C1=O)Nc1ccccc1-c1ccccc1	-11.9
CS(=O)(=O)N(CC(=O)Nc1ccc(Cl)c(Cl)c1)c1cc(Cl)cc(Cl)c1	5.4
COC(=O)c1ccc(C(=O)OC)c(NC(=O)COc2cc(C)c(C)cc2C)c1	-1.0
Cc1cc(C)nc(NS(=O)(=O)c2ccc(NC(=S)NC(=O)c3ccccc3Br)cc2)n1	0.3
Cc1ccc(-c2cc(C(F)F)n3ncc(C(=O)NCCCN4CCOCC4)c3n2)cc1	2.8
Cc1cc2c(cc1O[C@@H]1O[C@H](CO[C@@H]3OC[C@@H](O)[C@H](O)[C@H]3O)[C@@H](O)[C@H](O)[C@H]1O)C(=O)c1ccccc1C2=O	-6.3
SMILES	PRC2 inh
C[C@@H]1O[C@@H](OCC2OC(OC3C(OC4C(Oc5c(-c6ccc(O)c(O)c6)oc6cc(O)cc(O)c6c5=O)OC(CO)C(O)C4O)OC(CO)C(O)C3O)C(O)C(O)C2O)[C@H](O)[C@H](O)[C@H]1O (some centres undefined)	6.5
Cc1ccc(F)c(NC(=O)CSc2nnc(C)s2)c1	5.7
CN(CC(=O)Nc1ccccc1-c1ccccc1)S(=O)(=O)c1cc(Cl)ccc1Cl	24.1
CC(Sc1nc(-c2ccccc2)c(C#N)c(=O)[nH]1)C(=O)Nc1cccc(Cl)c1 (centres undefined)	62.7*
Nc1c(S(=O)(=O)O)cc(Nc2cccc3ccccc23)c2c1C(=O)c1ccccc1C2=O	82.3*
COc1ccc(/C=N/NC(=O)c2ccc(C(=O)NO)cc2)c(OC)c1	-0.6
O=C(Nc1ccc(OCc2nc3ccccc3s2)cc1)c1cccc(I)c1	20.3
COc1c(OC2OC(CO)C(O)C(O)C2O)ccc(O)c1C(=O)OCc1ccccc1O[C@@H]1O[C@H](CO)[C@@H](O)[C@H](O)[C@H]1O (some centres undefined)	18.0
COc1ccc(C2CC(=O)c3c(O)cc(O[C@@H]4O[C@H](CO[C@@H]5O[C@@H](C)[C@H](O)[C@@H](O)[C@H]5O)[C@@H](O)[C@H](O)[C@H]4O)cc3O2)cc1 (some centres undefined)	20.9
COc1ccc(C(=O)NCCCN2CCCC2=O)cc1[N+](=O)[O-]	-21.8
COc1ccc(OC)c(NC(=O)CN(c2ccc(Br)c(C)c2)S(C)(=O)=O)c1	17.3
COC(=O)C1=CO[C@@H](O[C@@H]2O[C@H](CO)[C@@H](O)[C@H](O)[C@H]2O)[C@H]2[C@@H]1[C@H](OC(C)=O)C[C@]2(C)O	-12.0
COc1cc(C2Oc3c(O)ccc([C@@H]4Oc5cc(O)cc(O)c5C(=O)[C@H]4O)c3C2CO)ccc1O (some centres undefined)	16.7
COc1ccc(NC(=O)CSc2nc3ccccc3[nH]2)cc1Cl	-22.7
COc1ccc(-c2coc3c(OC)c(O)ccc3c2=O)cc1	0.6
Cc1c(Cl)ccc2c(C(=O)Nc3ccc(S(=O)(=O)N4CCOCC4)cc3)cc(-c3cccnc3)nc12	-19.1
CCC(=O)Nc1cccc(NC(=O)COc2c(C)cc(C)cc2Br)c1	19.9
COc1ccc(/C=N/NC(=O)c2ccccn2)cc1	13.9
